Measured values: PubChem BioAssay (NCATS)
Inconclusive results are not listed. Where a call stands in place of a potency, no number is given. The source made the active and inactive calls. The call rests on the fitted dose curve; in most records, active means well fitted cell-killing curve with a large enough effect; inconclusive means small, poorly fitted or top-dose-only effect; inactive means flat fitted curve, though single readings scatter.

Experiment: qHTS of pediatric cancer cell lines to identify multiple opportunities for drug repurposing: Primary screen for Rh18 cells (AID 1347102); further: nearly all actives have a fitted effect of over 65% in size
Conditions: Rh18 rhabdomyosarcoma viability, CellTiter-Glo luminescence, 48 h; series mostly up to 46 µM
Summary of the method: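 Cells (500-1,000/well) in growth media were settled 5 h at 37 degrees C, then given compounds for 48 h. Viability was read as CellTiter-Glo luminescence. Primary runs used MIPE at 11 points (0.78 nM-46 µM) and NPC at 8 points (0.59 nM-46 µM); follow-ups used 11 points.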
For C=C[C@H]1CN2CC[C@H]1C[C@H]2[C@H](O)c1ccnc2ccc(OC)cc12, the Potency was “inactive”. With CCOCCn1c(N2CCCN(C)CC2)nc2ccccc21 the Potency was “inactive”. For Cc1ccc(O)c([C@H](CCN(C(C)C)C(C)C)c2ccccc2)c1, the Potency was “inactive”. For CCCCC(CC)COC(=O)c1ccc(N(C)C)cc1 (stereo unspecified), the Potency was “inactive”. With Cc1cc(NS(=O)(=O)c2ccc(N)cc2)nc(C)n1 the Potency was “inactive”. For COc1cc(N)c(Cl)cc1C(=O)NC1CCN(Cc2ccccc2)CC1, the Potency was “inactive”. In the case of CCCCN=C(N)N=C(N)N, the Potency is reported as “inactive”. In the case of CC(C)Cc1ccc(CC(=O)O)cc1, the Potency is reported as “inactive”. For CCN(CC)CCOc1ccccc1C(=O)CCc1ccccc1, the Potency was “inactive”. With CC(=O)Nc1ccc(S(=O)(=O)Nc2ccc([N+](=O)[O-])cc2)cc1 the Potency was “inactive”. In the case of Nc1nc(-c2ccccc2)c(Br)c(=O)[nH]1, the Potency is reported as “inactive”. In the case of OC(C#CCN1CCCC1)(c1ccccc1)c1ccccc1, the Potency is reported as “inactive”. With CC(C)Nc1cccnc1N1CCN(C(=O)c2cc3cc(NS(C)(=O)=O)ccc3[nH]2)CC1 the Potency was “inactive”. In the case of NS(=O)(=O)c1cc2c(cc1Cl)NC(CC1CCCC1)NS2(=O)=O (stereo unspecified), the Potency is reported as “inactive”. In the case of C=C1c2cccc(O)c2C(O)=C2C(=O)[C@]3(O)C(O)=C(C(N)=O)C(=O)[C@@H](N(C)C)[C@@H]3[C@@H](O)[C@H]12, the Potency is reported as “inactive”. With Cc1cc(CC(=O)O)c(C)n1-c1ccc(Cl)cc1 the Potency was “inactive”. For CO[C@]12C[C@@H](COC(=O)c3cncc(Br)c3)CN(C)[C@@H]1Cc1cn(C)c3cccc2c13, the Potency was “inactive”. In the case of O=C(NC1CCN(CCc2c[nH]c3ccccc23)CC1)c1ccccc1, the Potency is reported as “inactive”. With Clc1cccc(C(c2ccc3nc[nH]c3c2)n2ccnc2)c1 (stereo unspecified) the Potency was “inactive”. With Cc1c(-c2ccccc2)oc2c(C(=O)OCCN3CCCCC3)cccc2c1=O the Potency was “inactive”. For O=C(O)C(Cc1cc(I)c(O)c(I)c1)c1ccccc1 (stereo unspecified), the Potency was “inactive”. In the case of CC(C)(C)NCC(O)COc1cccc2c1C[C@H](O)[C@H](O)C2 (stereo partly specified), the Potency is reported as “inactive”. For Cc1nc(-c2ccc(Cl)cc2)oc1COC(C)(C)C(=O)O, the Potency was “inactive”. For NCc1ccccc1Sc1ccccc1CO, the Potency was “inactive”. In the case of C[N+]1(C)CCC(=C(c2ccccc2)c2ccccc2)CC1, the Potency is reported as “inactive”. For CCO[C@@H]1O[C@H](C(COCc2ccccc2)OCc2ccccc2)[C@H](OCc2ccccc2)[C@H]1O (stereo partly specified), the Potency was “inactive”.
